Test results published in PubChem BioAssay (Tox21).
Values joined by “and” are separate entries in the source; they are usually repeats but may differ in a detail not shown here. Equal values may be shown once. Results filed as inconclusive are left out. Where a call stands in place of a potency, no number is given. Active and inactive are the calls of the source. The call rests on the fitted dose curve.

Target: Thyrotropin receptor (Homo sapiens) (UniProt P16473)
Experiment: qHTS assay to identify small molecule agonists of the thyroid stimulating hormone receptor (TSHR) signaling pathway (AID 1224843); further: nearly all actives have a fitted effect of over 45% in size
Details: TSHR-HEK293 cells, cAMP HTRF, agonist mode, 30 min; series mostly up to 92.4 µM; activation: at the top concentration
Description: National Center for Advancing Translational Sciences [NCATS]
NIH Chemical Genomics Center [NCGC]
U.S. Environmental Protection Agency [EPA]
National Institutes of Environmental Health Sciences [NIEHS]
National Toxicology Program [NTP]
U.S. Food and Drug Administration [FDA]
TSHR is the receptor for thyrotropin (thyroid stimulating hormone or TSH), a member of the glycoprotein hormone family. TSH is released by the anterior pituitary gland and is the main regulator of thyroid gland growth and development. Upon binding circulating thyrotropin, a G-protein signal cascade activates adenylyl cyclase and […] cAMP concentration is increased. cAMP is a key second messenger involved extensively in cellular signal transduction pathways associated with the majority of G-protein coupled receptors (GPCRs). The activation of these GPCRs by neurotransmitters, lipids, nucleotides, peptides and hormones results in the activation or the inhibition of plasma membrane-bound adenylate cyclase through heterotrimeric G-proteins. A cell-based TSHR assay was used to screen the Tox21 10K library for compounds that can modulate TSHR in agonist mode.
Tox21 Assay Protocol Summary:
TSHR-Hek293 cells were dispensed at 800 cells/4uL/well in 1536-well white plates using a Multidrop dispenser. […] The plates were incubated at room temperature for 30 min. 2.5 ul/well of cAMP-d2 and 2.5ul/well of anti-cAMP-cryptate was added respectively into the assay plates using a Flying Reagent Dispenser. After 1 hr incubation at room temperature, the fluorescence intensity in the plates was measured using an Envision plate reader. Each test compound was measured at 15 concentrations and in triplicates.
Potency means the concentration at half of the fitted maximal effect.

Thyrotropin receptor (Homo sapiens), sequence (P16473 whole entry, looked up): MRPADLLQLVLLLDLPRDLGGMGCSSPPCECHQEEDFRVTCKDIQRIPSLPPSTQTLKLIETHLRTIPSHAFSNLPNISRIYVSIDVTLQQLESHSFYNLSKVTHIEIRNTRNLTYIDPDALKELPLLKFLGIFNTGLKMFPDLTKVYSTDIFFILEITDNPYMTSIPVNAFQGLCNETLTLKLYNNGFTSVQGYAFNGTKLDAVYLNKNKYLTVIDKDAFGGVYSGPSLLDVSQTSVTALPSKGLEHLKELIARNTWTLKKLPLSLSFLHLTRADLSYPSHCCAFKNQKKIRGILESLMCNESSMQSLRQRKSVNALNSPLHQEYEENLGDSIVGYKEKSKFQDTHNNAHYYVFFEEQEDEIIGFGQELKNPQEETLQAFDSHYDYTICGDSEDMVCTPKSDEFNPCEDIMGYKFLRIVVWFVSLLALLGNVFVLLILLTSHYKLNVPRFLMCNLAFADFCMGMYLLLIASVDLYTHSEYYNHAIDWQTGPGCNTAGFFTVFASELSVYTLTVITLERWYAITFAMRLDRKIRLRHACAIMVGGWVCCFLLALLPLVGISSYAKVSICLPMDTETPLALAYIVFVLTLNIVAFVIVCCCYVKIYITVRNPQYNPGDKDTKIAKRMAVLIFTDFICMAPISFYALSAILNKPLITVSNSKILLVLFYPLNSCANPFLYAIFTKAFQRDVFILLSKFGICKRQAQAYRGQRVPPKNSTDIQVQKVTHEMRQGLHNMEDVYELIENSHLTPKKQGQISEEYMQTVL

Row | Compound | Potency | activation
1 | CCCCC/C(C=O)=C\c1ccccc1 | inactive | 
2 | NC(=O)NO | inactive | 
3 | CC(C)Cc1ccc(C(C)C(=O)O)cc1 (stereo not given) | inactive | 
4 | C=CC(=O)NC(C)(C)CS(=O)(=O)O | inactive | 
5 | OC[C@@H](O)[C@@H](O)[C@H](O)[C@H](O)CO | inactive | 
6 | CCN1CCCC1=O | inactive | 
7 | CN(C)C=O | inactive | 
8 | C=CCOC(=O)CC(C)C | inactive | 
9 | CCCCCCCCCCCCCCCCCC(=O)OCC(O)CO (stereo not given) | inactive | 
10 | CCOCCO | inactive | 
11 | COc1ccccc1NC(=O)CC(C)=O | inactive | 
12 | CCc1cc(C(N)=S)ccn1 | inactive | 
13 | CC(C)(C)CC(C)(C)c1ccc(O)c(-n2nc3ccccc3n2)c1 | 27.7 µM (active) and 15.4 µM (active) | 
14 | COCC(C)N (stereo not given) | inactive | 
15 | CC(=O)Oc1ccccc1C(=O)O | inactive | 
16 | NC(N)=NC(N)=NCCc1ccccc1 | inactive | 
17 | Nc1ccc(N=Nc2ccccc2)c(N)n1 | inactive | 
18 | Oc1cccc(O)c1 | inactive | 
19 | Cc1cccc2ccccc12 | inactive | 
20 | c1ccc2[nH]c(-c3cscn3)nc2c1 | inactive | 

Row | Compound | Potency | activation
21 | CC(=O)CCC(C)C | inactive | 
22 | CCCCCCCCCCCCCC(=O)OC(C)C | inactive | 
23 | O=C1OC(c2ccc(O)cc2)(c2ccc(O)cc2)c2ccccc21 | inactive | 
24 | N[C@@H](Cc1c[nH]c2ccccc12)C(=O)O |  | 13.8% (inactive)
25 | C/C=C/c1ccc(O)c(OC)c1 | inactive | 
26 | C[C@]12CC[C@@H]3c4ccc(O)cc4C[C@@H](CCCCCCCCCS(=O)CCCC(F)(F)C(F)(F)F)[C@H]3[C@@H]1CC[C@@H]2O (stereo not given in full) | inactive | 
27 | O=C(O)Cc1cccc2ccccc12 | inactive | 
28 | COc1cc(C=O)ccc1O | inactive | 
29 | C1CNCCN1 | inactive | 
30 | CCN(CC)CCOC(=O)c1ccc(N)cc1 | inactive | 
31 | O=C(OCc1ccccc1)c1ccccc1 | inactive | 
32 | C=C(C)C(N)=O | inactive | 
33 | COC(=O)C1CCC(C(=O)OC)CC1 (stereo not given) | inactive | 
34 | OCCCc1ccccc1 | inactive | 
35 | CO[C@H]1C=CO[C@@]2(C)Oc3c(C)c(O)c4c(O)c(c(/C=N/N5CCN(C)CC5)c(O)c4c3C2=O)NC(=O)/C(C)=C\C=C[C@H](C)[C@H](O)[C@@H](C)[C@@H](O)[C@@H](C)[C@H](OC(C)=O)[C@@H]1C | inactive | 
36 | O=[N+]([O-])c1ccc(O)cc1 | inactive | 
37 | N[C@@H](Cc1c[nH]c2ccc(O)cc12)C(=O)O | inactive | 
38 | O=C(O)CCCCC1CCSS1 (stereo not given) | inactive | 
39 | Cc1ccc(O)c(-n2nc3ccccc3n2)c1 | inactive | 
40 | NC(=O)N/N=C/c1ccc([N+](=O)[O-])o1 |  | 4.98% (inactive)
